# Source: PubChem
# Shown are actives, neighbours in structure and some others; about 9.4% of the full set was active somewhere.
# Pf growth 48h – Primary qHTS for delayed death inhibitors of the malarial parasite plastid, 48 hour incubation | P. falciparum luciferase growth in erythrocytes, 48 h | Potency, µM (doses to about 28.7 µM), for the others: top-dose activity change, negative = inhibition, actives largely listed as inhibitors | 310,000 tested, 5.9% active | AID 504832, 2011; also: % is scaled to controls: 0 for no effect and ±100 for the full control effect
#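 Compounds are pin-transferred into medium, infected erythrocytes (2% hematocrit, 0.1% parasitemia final) are added, and plates sit one parasite generation at 37 C in 5% CO2. Detection reagent is then added and luminescence measured.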
# AMA1-RON2 inh – qHTS for Inhibitors of AMA1-RON; Towards Development of Antimalarial Drug Lead: Primary Screen | Plasmodium falciparum AMA1 (3D7) - RON2 peptide interaction | AlphaScreen AMA1-biotinylated RON2 peptide binding | Potency, µM (titrated, usually from 58.2 µM), without a hit: at the highest dose activity change, negative = inhibition, hits mostly inhibitors | 360,000 tested, 0.2% active | AID 720542, 2013;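 also: 0% = vehicle wells and -100% = peptide control; nearly all actives have a fitted effect of over 45% in size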
#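 AMA1 (3D7) with his tag at 25 nM final met compounds first, then biotinylated RON2 peptide at 25 nM; detection used donor plus acceptor beads, 10 µg/mL apiece, read by AlphaScreen after 30 min at room temperature.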
# Pf growth 96h – Primary qHTS for delayed death inhibitors of the malarial parasite plastid, 96 hour incubation; P. falciparum luciferase reporter growth, 96 h; AID 504834, 2011; 320,000 tested, 6.9% active; Potency, µM (top dose mostly 28.7 µM), for the others: top-dose activity change, negative = inhibition, actives largely listed as inhibitors; also: % is scaled to controls: 0 for no effect and ±100 for the full control effect
#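 Erythrocytes infected with luciferase-expressing P. falciparum were dispensed at 2% hematocrit and 0.05% parasitemia (final), then incubated with compounds 96 hours at 37 C in 5% CO2. Luminescence after detection reagent addition reported growth.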
# SARS PLpro yeast – qHTS of Yeast-based Assay for SARS-CoV PLP. S. cerevisiae expressing SARS-CoV PLpro, growth rescue. Potency, µM (highest dose often 32.9 µM), inactives show at the top dose activity, positive = growth rescue, hits mostly activators. 330,000 tested, 0.19% active; calls by dose curve; also: 0% is about no effect; nearly all actives have a fitted effect of over 55% in size
# Active calls of the source: *; u = inconclusive; x = no result shown; [ ] = remark or other dose. Unless noted, calls follow the shape of the dose curve; as a rule, active = well fitted curve in the direction sought with a large enough effect; inconclusive = small, poorly fitted or top-dose-only effect, or another doubt; inactive = no such curve, though single readings can be large; an effect the other way counts as inactive or inconclusive. Potency is read from the fitted curve at half-maximal effect.
SMILES,Pf growth 48h,AMA1-RON2 inh,Pf growth 96h,SARS PLpro yeast
CC1=NC(=O)C(N=Nc2ccccc2C(=O)O)N1c1ccccc1 (stereo not drawn),-29.8%,48.4%,4.65µM*,1.2%
Cc1ccc(C)c(-n2c(-c3ccc(Br)cc3)csc2=NC(=O)c2ccccc2F)c1,0.415µM*,-1.4%,0.233µM*,-2.8%
COc1ccc(Cc2c(O)nc(SCC(=O)NC(C)(C)C)[nH]c2=O)cc1,7.4%,-10.7%,u,0.4%
Cc1ccc(COc2ccccc2-c2cc(C(=O)N/N=C/c3cccnc3)[nH]n2)cc1,-1.2%,80.2%,u,-0.9%
N#Cc1ccccc1COC(=O)c1cc(=O)c2ccccc2o1,9.1%,13.3%,2.0%,-5.4%
Cc1onc(-c2ccccc2)c1C(=O)N/N=C/c1ccccc1OC(C)C,9.3%,14.6%,-2.8%,5.6%
CC(=O)O[C@@]12CO[C@@H]1C[C@H](O)[C@@]1(C)C(=O)[C@H](O)C3=C(C)[C@@H](O)C[C@@](O)([C@@H](OC(=O)c4ccccc4)C12)C3(C)C (stereo partly drawn),9.4%,4.7%,u,0.1%
C=CCC(COCc1ccccc1)NS(=O)(=O)c1ccccc1Br (stereo not drawn),13.1µM*,4.4%,u,-2.2%
Cc1ccccc1OCC(=O)Nc1ccc(N2CCOCC2)cc1N1CCOCC1,9.28µM*,-10.1%,u,1.6%[6.58 µM]
O=C(NCCOc1ccc(Cl)cc1)c1cccc(S(=O)(=O)N2CCCC2)c1,u,11.2%,u,-9.8%
CC(=O)c1cccc(OCC(O)CNCC2CCCCC2)c1 (stereo not drawn),5.6%[0.00184 µM],6.5%,-18.7%,0.7%
CCOc1ccccc1N1CCN(Cc2cnc(-c3ccccc3)[nH]2)CC1,13.1µM*,-12.6%,9.28µM*,3.8%
CC(=O)Nc1ccc(S(=O)(=O)Nc2cccc3[nH]ncc23)cc1,u,4.0%,27.7%,0.9%
CCN(CC)S(=O)(=O)c1ccc(N2CCOCC2)c(NC(=O)Cc2ccc(Cl)cc2)c1,11.7µM*,2.5%,11.7µM*,15.4%
COc1cc(C(Nc2ccccn2)c2c(NC(=O)c3ccco3)sc(C)c2C)cc(OC)c1OC (stereo not drawn),5.22µM*,-26.9%,8.28µM*,-3.4%
O=C(NC1CCCCC1)C(c1cccs1)N(Cc1cccs1)C(=O)c1cccs1 (stereo not drawn),u,-3.5%,u,-18.5%
C/C=C(\C)C(=O)N[C@@H](c1ccccc1)[C@@H](O)C(=O)O[C@H]1C[C@@]2(O)[C@@H](OC(=O)c3ccccc3)C3[C@](C)(C(=O)[C@H](O)C(=C1C)C2(C)C)[C@@H](O)C[C@H]1OC[C@@]31OC(C)=O (stereo partly drawn),0.0657µM*,16.2%,0.0738µM*,u
COc1ccccc1C1CC(c2c(-c3ccccc3)c3cc(Cl)ccc3[nH]c2=O)=NN1S(C)(=O)=O (stereo not drawn),11.7µM*,-11.4%,u,4.5%
Cc1cccc(NC(=O)CSCC(=O)Nc2cc(S(=O)(=O)N3CCOCC3)ccc2N2CCCC2)c1,u,4.7%,u,1.3%
COc1cc(NC(=O)CCc2nnc3ccc(N4CCC(C)CC4)nn23)cc(OC)c1,-16.2%,-6.7%,1.85µM*,14.8%
NC(=O)c1ccccc1OCC(=O)N1CCCc2ccccc21,10.4%,-1.6%,9.1%,1.1%
N#C/C(=C/C1=C(N2CCOCC2)C(=C/c2cccc([N+](=O)[O-])c2)/CC1)C(=O)Nc1ccccc1F,x,-12.7%,x,x
CCC(=O)N1N=C(c2c(-c3ccccc3)c3cc(Cl)ccc3[nH]c2=O)CC1c1ccco1 (stereo not drawn),10.4µM*,0.4%,u,4.9%
CC1CCCN(C(=O)C23CCC(C)(C(=O)C2)C3(C)C)C1 (stereo not drawn),7.6%,-0.3%,9.28µM*,-7.2%
Cc1nnc(SCC(=O)N2CCN(S(=O)(=O)c3ccccc3)CC2)s1,-2.2%,-8.6%,-7.2%,4.4%
SMILES,Pf growth 48h,AMA1-RON2 inh,Pf growth 96h,SARS PLpro yeast
Cc1cc(C)cc(-n2c(SC(C)C(=O)NCc3ccc4c(c3)OCO4)nc3ccccc3c2=O)c1 (stereo not drawn),13.1µM*,-18.2%,0.0%,20.6%
C=CC(COCc1ccccc1)N(C(=O)OC(C)(C)C)S(=O)(=O)c1ccccc1Br (stereo not drawn),u,0.0%,u,0.8%
COc1cc(NC(=O)C2CCCN2C(=O)C2CCC(C)CC2)cc(OC)c1OC (stereo not drawn),u,7.8%,u,18.9%
O=C1N(c2ccccc2)CCN1c1ccccc1,321.9%,1.8%,10.4µM*,-0.3%
Nc1ccc(N=Nc2ccc(N)cc2)cc1,330.8%,-9.9%,343.0%,-2.2%
N#C/C(=C\C1=C(N2CCOCC2)C(=C/c2cccc([N+](=O)[O-])c2)/CC1)C(=O)Nc1ccccc1F,u,-15.0%,9.28µM*,-0.2%
CCc1c(C)sc(NC(=O)c2ccco2)c1C(=O)N1CCOCC1,0.9%,12.6%,5.8%,3.4%
COc1cccc(C2CC(c3c(-c4ccccc4)c4cc(Cl)ccc4[nH]c3=O)=NN2S(C)(=O)=O)c1OC (stereo not drawn),7.38µM*,-4.0%,x,-5.8%
O=C(CCn1c(=O)oc2ccccc21)N1CCN(c2ccccc2F)CC1,8.2%,-4.1%,u,-4.0%
COc1cc(NC(=O)CCc2nnc3ccc(N4CCN(c5cccc(OC)c5)CC4)nn23)cc(OC)c1,2.4%,5.3%,3.29µM*,-4.8%
CCn1cc(C(=O)NCCc2ccc(OC)cc2)c(=O)c2ccc(C)nc21,-0.9%,-3.0%,6.0%,-17.5%
CC(=O)O[C@@]12CO[C@@H]1C[C@H](O)[C@@]1(C)C(=O)[C@H](O)C3=C(C)[C@@H](OC(=O)[C@H](O)[C@@H](NC(=O)OC(C)(C)C)c4ccccc4)C[C@](O)([C@@H](OC(=O)c4ccccc4)[C@H]21)C3(C)C,x,x,x,-0.3%
CCc1ccc(OCC(=O)NNC(=O)c2ccc(-n3cncn3)c([N+](=O)[O-])c2)cc1,x,47.9%,x,x
CC12CCC(C(=O)N3CCCCC3)(CC1=O)C2(C)C (stereo not drawn),25.4%,-3.9%,-11.6%,-3.5%
COc1ccc(C2CC(c3c(-c4ccccc4)c4cc(Cl)ccc4[nH]c3=O)=NN2C(=O)CCC(=O)O)cc1 (stereo not drawn),u,-11.8%,13.5%,0.2%
COc1cc2[nH]c(=O)n(-c3cccc(Cl)c3)c(=O)c2cc1OC,-1.7%,2.2%,21.4%,3.4%
CC(=O)N1CC2(CC(=O)OC(C)C)CN(C(C)=O)CC(CC(=O)OC(C)C)(C1)C2=O,3.9%,-1.0%,11.7µM*,0.5%
COc1ccc(N2C(=O)c3ccccc3S2(=O)=O)cc1,2.94µM*,6.1%,46.1%,1.5%
CCCCn1nc(NC(=O)COC)c2cc3cc(OC)ccc3nc21,-8.7%,33.6%,41.1%,-1.1%
O=C(O)CCC(=O)N1N=C(c2c(-c3ccccc3)c3cc(Cl)ccc3[nH]c2=O)CC1c1ccccc1 (stereo not drawn),u,2.9%,u,-0.2%
O=C(O)CCC(=O)N1N=C(c2c(-c3ccccc3)c3cc(Cl)ccc3[nH]c2=O)CC1c1ccco1 (stereo not drawn),u,-1.1%,u,8.2%
Nc1ncnc(NCc2ccccc2)c1[N+](=O)[O-],20.8%,4.3%,40.9%,7.6%
